Data as given in PubChem BioAssay (NCATS).
Records with an inconclusive call do not appear. Active and inactive are the calls of the source. The call rests on the fitted dose curve; in most records, active means well fitted curve in the direction sought with a large enough effect; inconclusive means small, poorly fitted or top-dose-only effect, or another doubt; inactive means no such curve, though single readings can be large; an effect the other way counts as inactive or inconclusive.

Key:
[1] = HEK293 12hr Apoptosis Induction qHTS against the NCATS CANVASS Library (AID 1347361); conditions: HEK293 caspase-3/7 Caspase-Glo luminescence; series mostly up to 46.1 µM
Procedure, shortened: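 500 HEK293 cells/well; cpds pin-transferred, 11-pt conc series; 12 h, 37 degrees C/5% CO2; Caspase-Glo 3/7 added, 15 min RT dark; luminescence.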

[2] = system: NAD(P)H diaphorase (Clostridium kluyveri); test: Diaphorse counterscreen qHTS: Assay Interference Panel against the NCATS CANVASS Library (AID 1347362); conditions: Diaphorase enzyme, resazurin to resorufin fluorescence; series mostly up to 57.5 µM
Procedure, shortened: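 Clostridium kluyveri diaphorase in PBS + 0.01% Tween-20 preincubated 15 min with compounds. Resazurin and NADH then added for 5 min at room temperature in the dark; resorufin fluorescence read (ex 525, em 598).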

[3] = biological target: Luciferin 4-monooxygenase (Photinus pyralis) (UniProt P08659); test: Firefly luciferase counterscreen qHTS: Assay Interference Panel against the NCATS CANVASS Library (AID 1347363); conditions: purified firefly luciferase, luminescence inhibition, 5 min; series mostly up to 57.5 µM
Procedure, shortened: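 Purified P. pyralis luciferase (0.04 ug/mL, 4x reagent) added to Tris-acetate buffer with 0.013 mM D-luciferin, 0.013 mM ATP and 13.3 mM Mg-acetate; compounds preincubated 15 min, then luminescence read after 5 min, RT.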

[4] = SDT Cancer Cell Toxicity qHTS against the NCATS CANVASS Library (AID 1347365); conditions: SDT dog glioma viability, ATP luminescence, 72 h; series mostly up to 46.1 µM;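 further: SDT canine glioma cells 500 per well in 1536 well plates; nearly all actives have a fitted effect of over 60% in size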
Procedure, shortened: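 SDT canine glioma cells (500 cells/well) were exposed to compounds in an 11-point series for 72 hr at 37C, 5% CO2; viability was read as ATP content by CellTiterGlo luminescence.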

[5] = qHTS for ATAD5 Agonist screened against the NCATS CANVASS Library (AID 1347367); conditions: HEK293T ATAD5-luciferase reporter, luminescence, 16 h; series mostly up to 46.1 µM
Procedure, shortened: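 Luminescence read-out: ATAD5-driven luciferase in stably transfected HEK 293T cells, which rises post-transcriptionally with DNA damage. Cells were exposed 16hr at 37C to test compound; a CellTiter-Fluor fluorescence read (1hr) measured viability first.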

[6] = G06 Cancer Cell Toxicity qHTS against the NCATS CANVASS Library (AID 1347368); conditions: G06 dog glioma cells, viability ATP luminescence, 72 h; series mostly up to 46.1 µM; further: nearly all actives have a fitted effect of over 60% in size
Procedure, shortened: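 G06 dog glioma cells seeded at 500 cells/well were exposed to compounds (11-point qHTS series) for 72 hr at 37C, 5% CO2; viability read as ATP content by CellTiterGlo luminescence.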

[7] = MCF7 Cancer Cell Toxicity qHTS against the NCATS CANVASS Library (AID 1347369); conditions: MCF7 viability, ATP luminescence (CellTiter-Glo), 72 h; series mostly up to 46 µM
Procedure, shortened: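 Luminescent ATP signal (CellTiterGlo) served as the cytotoxicity read-out after MCF7 breast cancer cells had been incubated 72 hr at 37C with natural products in an 11-point titration.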

[8] = qHTS for ATAD5 Antagonist screened against the NCATS CANVASS Library (AID 1347370); conditions: HEK293T-ATAD5-luc, 5-FUrd stimulated, luminescence, 16 h; series mostly up to 46.1 µM;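 further: HEK293T cells carrying an ATAD5 luciferase reporter co-treated with 10 µM 5-fluorouridine; nearly all actives have a fitted effect of over 65% in size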
Procedure, shortened: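 HEK293T cells with a stably integrated ATAD5-controlled luciferase reporter were exposed to compounds (11-pt) alongside 10 uM 5-fluorouridine as ATAD5 stabilizer for 16hr at 37C. Viability was read by CellTiter-Fluor fluorescence, then ATAD5 by luminescence.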

[9] = J3T Cancer Cell Toxicity qHTS against the NCATS CANVASS Library (AID 1347371); conditions: J3T dog glioma viability, ATP luminescence, 72 h; series mostly up to 46.1 µM;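 further: J3T is a canine glioma cancer cell line seeded at 500 cells per well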
Procedure, shortened: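 J3T dog glioma cells (500 cells/well) were exposed to compounds in an 11-point series for 72 hr at 37C, 5% CO2. Cytotoxicity was read as ATP content by CellTiterGlo luminescence.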

[10] = KB-3-1 Cancer Cell Toxicity qHTS against the NCATS CANVASS Library (AID 1347366); conditions: KB-3-1 viability, CellTiter-Glo luminescence, 72 h; at 46.1 µM (top of the series); further: nearly all actives have a fitted effect of over 75% in size
Procedure, shortened: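 500 KB-3-1 cells/well; compounds pin-transferred, 11-pnt series; 72 hr, 37C/5% CO2; CellTiter-Glo, 10 min RT; luminescence read-out.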

Measured: outcome

Chain of Luciferin 4-monooxygenase (Photinus pyralis) (P08659 whole entry, looked up): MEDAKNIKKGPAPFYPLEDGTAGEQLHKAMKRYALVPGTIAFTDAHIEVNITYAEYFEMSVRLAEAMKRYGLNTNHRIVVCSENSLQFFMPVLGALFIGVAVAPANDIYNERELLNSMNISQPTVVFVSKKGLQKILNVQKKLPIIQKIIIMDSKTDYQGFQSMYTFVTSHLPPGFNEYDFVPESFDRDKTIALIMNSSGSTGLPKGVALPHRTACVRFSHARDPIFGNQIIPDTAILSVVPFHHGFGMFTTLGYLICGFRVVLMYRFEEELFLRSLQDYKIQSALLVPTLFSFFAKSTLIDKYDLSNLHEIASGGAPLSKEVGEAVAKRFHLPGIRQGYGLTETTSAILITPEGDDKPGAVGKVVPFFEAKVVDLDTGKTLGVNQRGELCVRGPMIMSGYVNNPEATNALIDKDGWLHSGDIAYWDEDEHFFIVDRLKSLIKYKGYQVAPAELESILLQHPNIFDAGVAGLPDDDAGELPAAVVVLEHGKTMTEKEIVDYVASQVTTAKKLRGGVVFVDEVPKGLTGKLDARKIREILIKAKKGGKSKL

C=C(C)[C@@H]1CC[C@]2(C(=O)O)CC[C@]3(C)[C@H](CC[C@@H]4[C@@]5(C)CC[C@H](O)C(C)(C)[C@@H]5CC[C@]43C)[C@@H]12
not listed: [10]
inactive: all other assays above

O=c1c(O)c(-c2ccc(O)c(O)c2)oc2cc(O)ccc12
not listed: [2] | [4] | [6]
inactive: all other assays above
